{
  "source": "PubChem BioAssay AID1857",
  "about": "(The Scripps Research Institute Molecular Screening Center, 2009)",
  "note": "Out of some 1,300 compounds screened, about 290 (22%) were called active.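 The calls were made as follows: active = inhibition above the mean of all tested compounds plus 3 SD (cut at about 19% in these data); inactive = the rest.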 The sample as a whole holds a higher share of actives than the screen did.",
  "data": [
    {"tested_on": "VIM-2 metallo-beta-lactamase (Pseudomonas aeruginosa)", "assay": "VIM-2 inhibitors in FRET format, confirmation, artefact control for selective VIM-2 inhibitor project, biochemical, epi-absorbance artifact exclusion (AID 1857);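 also: 0% = VIM-2 plus DMSO and 100% = no enzyme wells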", "settings": "purified VIM-2, CCF2 FRET substrate hydrolysis; at 5.6 µM; active compounds read high", "values": [
      {"smiles": "Cc1cc(OCc2cc(C(=O)O)oc2C)c2c3c(c(=O)oc2c1)CCCC3", "inhibition": "80.6% (active)"},
      {"smiles": "Cc1cc(=O)oc2c(C)c(OCC(=O)N3CCN(Cc4ccc5c(c4)OCO5)CC3)ccc12", "inhibition": "-0.88% (inactive)"}
    ]}
  ]
}
